# Screening data: PubChem, National Center for Advancing Translational Sciences (NCATS)
# D3 antag: antagonists of human D3 dopamine receptor | P35462 | D3R cells, DiscoveRx beta-arrestin luminescence, antagonist mode; active compounds read low | max response, negative = inhibition, % | 360,000 compounds, 2.5% hits | AID 652054; in the data active = max response below about -50%; inconclusive = no clear call, values can overlap the other calls; note: % is set by controls: 0 for no effect and ±100 for the full control effect
# Target sequence (P35462 whole entry, looked up): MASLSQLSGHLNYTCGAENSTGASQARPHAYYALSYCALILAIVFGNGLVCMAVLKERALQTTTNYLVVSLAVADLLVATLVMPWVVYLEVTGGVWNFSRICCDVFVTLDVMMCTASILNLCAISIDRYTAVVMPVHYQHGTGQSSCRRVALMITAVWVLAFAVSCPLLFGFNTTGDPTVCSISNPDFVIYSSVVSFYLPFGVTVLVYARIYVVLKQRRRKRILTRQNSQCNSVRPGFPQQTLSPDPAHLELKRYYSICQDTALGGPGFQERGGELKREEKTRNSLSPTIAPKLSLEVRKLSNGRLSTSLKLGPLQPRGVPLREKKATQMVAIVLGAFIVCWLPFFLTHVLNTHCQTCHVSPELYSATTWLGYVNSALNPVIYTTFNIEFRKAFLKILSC
#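 Cells expressing the human receptor were seeded at 1500 cells/well, incubated overnight at 37 degrees C in 5% CO2, then exposed to library compounds with dopamine controls for 90 minutes at 37 degrees C before luminescent detection.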
# LDHA inh: blocks human lactate dehydrogenase A; 480,000 compounds, 0.15% hits; P00338; activity change, % (values are at about 110 or 230 µM); purified LDHA, NADH/diaphorase-resazurin fluorescence; active compounds read low; in the data active = activity change below about -30%; inconclusive = mostly about -25% to -30%;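 note: plate controls were DMSO wells for no effect and wells without enzyme for full effect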
#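 LDH5 2 nM; NADH 0.06 mM, pyruvate 0.2 mM; 200 mM Tris pH 7.4, EDTA, Tween-20; 5 min RT. Detection: diaphorase 0.133 mg/mL + resazurin 37 µM, fluorescence ex540/em590 at 0 and 20 min; normalized to enzyme-free and DMSO wells.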
# PI4K2A inh: blocks human PI4K2A kinase activity. purified PI4K2A, ADP-Glo luminescence, 1 h; active compounds read low. activity change, negative = inhibition, % at 76.9 µM. Q9BTU6. 420,000 compounds, 0.13% hits; in the data active = activity change below about -50%; inconclusive = mostly about -30% to -49%;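 note: -100% = wells without enzyme as full effect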
#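 In this quantitative HTS, ADP production by PI4K2A was quantified luminescently after 1 h at ambient temperature; 100 microM adenosine served as plate-quality control.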
# DRD3 agonist: activates the human D3 dopamine receptor. D3R DiscoveRx beta-arrestin cells, luminescence, 90 min. 410,000 compounds, 0.58% hits. P35462. AID 652048. max activation, %; in the data active = max activation above about 30%; note: 0% is about no effect
#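 Agonist-mode cell screen: cells plated at 1500/well and incubated overnight at 37 °C, then exposed to library compounds for 90 min at 37 °C. Detection reagent was added for 30–60 min at room temperature, and luminescence was read.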
# RGS4 inhibitor: blocks human RGS4-accelerated GTP hydrolysis; Potency, µM (titrated, usually from 114 µM), for the others: at the highest dose activity change, negative = inhibition, most hits filed as inhibitors; Transcreener GDP fluorescence polarization, RGS4-accelerated GTP hydrolysis; AID 504845; 390,000 compounds, 0.039% hits; P49798; active = well fitted inhibition curve with a large enough effect; inconclusive = small, poorly fitted or top-dose-only effect; inactive = no such curve, though single readings can be large or run the other way; note: potency is the fitted concentration of half-maximal effect; % is set by controls: 0 for no effect and ±100 for the full control effect; nearly all actives have a fitted effect of over 75% in size
# Target sequence (P49798 whole entry, looked up): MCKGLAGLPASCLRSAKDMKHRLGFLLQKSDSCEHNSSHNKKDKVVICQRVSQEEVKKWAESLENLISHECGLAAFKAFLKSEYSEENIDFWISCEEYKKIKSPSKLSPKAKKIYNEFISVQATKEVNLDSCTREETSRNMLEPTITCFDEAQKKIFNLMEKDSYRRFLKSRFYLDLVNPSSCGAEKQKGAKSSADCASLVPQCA
#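 MLSMR compounds (23 nl, pin-transferred) preincubated 10 min at room temperature with a 500nM (2x) first reagent, then RGS4 at 900nM (2x) plus Transcreener GDP mix added; fluorescence polarization (620/688 nm) read before and after 90 min at 30 °C.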
# pAkt inh: Akt phosphorylation inhibition | 360,000 compounds, 0.32% hits | activity change, % for hits at 50 µM | Neuro2A IGF-stimulated pAkt S473 HTRF, 20 min; active compounds read low | AID 651550; in the data active = activity change below about -80%; inconclusive = mostly about -51% to -80%; note: % is set by controls: 0 for no effect and ±100 for the full control effect
#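 Neuro2A cells (4,500/well, DMEM with 0.5% FBS) were treated with compound at a single 50 µM final concentration, stimulated with 6 nM IGF for 20 min at 37 °C, and lysed. Phospho-Akt Ser473 was read by HTRF as 665/615 ratio ×10^4.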
# * hit, by the source's call; i = inactive; ? = inconclusive; / = no result given; [ ] = remark or other dose. Hits are enriched below; roughly 2.8% of the tested compounds scored in any of these assays.
SMILES,D3 antag,LDHA inh,PI4K2A inh,DRD3 agonist,RGS4 inhibitor,pAkt inh
COc1ccccc1-c1nc(-c2ccccn2)no1,2.4,4.2,-63.9*,-0.5,4.6%,i
CCN(CC)c1ccc(/C=N/NC(=S)Nc2cccc(C)c2)cc1,/,10.5,/,/,/,/
CCCSc1nn2c(=O)c3ccccc3nc2s1,-50.6*,-0.7,-9.0,-2.9,-3.4%,/
CCC1CCC(N2CCN(c3ccc(F)cc3)CC2)CC1 (centres undefined),-25.2,1.5,-2.9,-22.4,14.4%,i
CCN(CC)CCN(C)Cc1ccc(Br)cc1,-55.1*,?,0.2,-25.2,-13.7%,i
CCCCCCCCN1C(=O)[C@H](CC(=O)NCCCOCCCC)C[C@@]2(C(=O)OC)CCCCC=C12,3.3,7.6,-2.4,86.5*,/,i
CCc1ccc2oc(C(=O)Nc3cccc(Cl)c3)cc(=O)c2c1,/,-3.2,/,/,/,/
CC(=O)Nc1ccc(CN(C)CC2CCCN(CCc3cccc(C(F)(F)F)c3)C2)cc1 (centres undefined),-11.1,-4.9,-6.2,-7.8,8.6%,i
CCOC(=O)C(C(=O)OCC)N(C#N)c1nc(OC)nc(N(C)C)n1,0.0,-5.7,4.7,-6.0,-22.5%,-112.7%*
Cc1oc(-c2ccccc2)cc1C(=O)NC1CCN(Cc2ccccc2)CC1,-81.9*,0.9,0.9,-45.9,3.7%,i
Cc1cccnc1C(NC(=O)C1CCN(Cc2ccc(Cl)cc2)CC1)c1ccc(F)cc1 (centres undefined),0.0,-7.0,1.6,-17.4,/,i
Cc1ccc(C(C#N)c2ccc3c(C(F)(F)F)cc(C(F)(F)F)nc3n2)cc1 (centres undefined),?,0.0,-4.1,1.4,-7.8%,i
Cc1ccc(C(c2nnnn2CCC(C)C)N2CCN(C)CC2)cc1 (centres undefined),-67.0*,1.0,-1.2,-0.6,10.7%,i
CC(=O)Nc1cccc(NC(=O)c2nn(-c3ccc(F)c(F)c3)c3c2CCC3)c1,/,4.6,/,/,/,/
Cc1cc(C)c2c(=O)[nH]c(SCc3ccc([N+](=O)[O-])cc3)nc2n1,-68.7*,-0.1,-3.8,-0.8,26.0%,i
Cc1c(C(=O)NCc2ccco2)oc2c1/C(=N/O)CCC2,/,-24.9,/,/,/,/
CCCN1CCN(c2nnc(-n3cccc3CN3CCN(Cc4ccccc4)CC3)s2)CC1,/,6.6,/,/,/,/
CCNC(=O)C(=O)NCCC1CCCCN1S(=O)(=O)c1cccs1 (centres undefined),-53.9*,-5.6,0.2,-9.8,12.8%,i
CC(C)CCn1nnnc1C(c1ccccc1)N1CCC(C(N)=O)CC1 (centres undefined),12.7,-8.4,4.0,3.7,-40.3%,i
COc1cccc2sc3ccc(C#CC4(N)CCCCC4)cc3c(=O)c12,26.4,2.8,-5.0,0.0,4.9%,i
Cc1[nH]n(-c2ccccc2)c(=O)c1C=Nc1cccc2cccnc12,-86.8*,-15.3,4.0,-20.3,-11.8%,i
COc1ccc([N+](=O)[O-])cc1NC(=S)NC(NC(C)=O)C(Cl)(Cl)Cl (centres undefined),0.0,-8.3,-3.8,-25.8,-1.3%,i
CCC(=O)N1CCN(c2nc(-c3ccco3)c3c(c2C#N)CC(C)(C)SC3)CC1,/,6.1,/,/,/,/
COc1cc(C)c(Cl)cc1S(=O)(=O)N1CCCC1,3.7,-15.1,-2.1,4.3,18.4%,i
C/C(=N/Nc1ccnc2cc(Cl)ccc12)c1ccc(N)cc1,?,4.0,-0.5,-56.0,-36.4%,i
SMILES,D3 antag,LDHA inh,PI4K2A inh,DRD3 agonist,RGS4 inhibitor,pAkt inh
CC(C)CNC(=O)NC(=O)COC(=O)c1cc(-c2ccco2)nc2ccccc12,/,4.2,/,/,/,/
CC(=O)c1ccc(NC(=O)Nc2ccc(Cl)cc2)cc1,10.5,-8.8,-0.1,0.5,12.1%,i
CC(NC(=O)CSc1ccccc1)c1ccc2c(c1)OCCO2 (centres undefined),/,2.1,/,/,/,/
O=C1NN(c2ccc(F)cc2)C(=O)/C1=C/c1cccs1,-62.7*,-5.5,-5.7,-5.6,-34.5%,i
CCCCN1CCc2c1nc1ccc(Br)cc1c2N,-84.2*,-2.1,-1.0,-38.6,9.5%,i
Cc1ccc(C(=O)N[C@@H](C)CN2C3=NC[C@H](C(C)C)N3C[C@H]2Cc2ccc(O)cc2)cc1Br,-18.2,0.2,0.5,-41.0,-12.9%,i
COc1ccc(C(CNC(=O)C(C)Oc2ccc(Br)cc2)N2CCCCC2)cc1 (centres undefined),-92.2*,-0.9,-0.6,-17.8,-8.5%,i
Cc1cccc(C)c1-n1nnnc1C(c1cc2ccccc2o1)N1CCN(C/C=C/c2ccccc2)CC1 (centres undefined),-74.5*,-2.9,4.7,-18.3,/,i
Fc1ccccc1N1CCN(C2CCN(Cc3c[nH]c4ccccc34)CC2)CC1,-60.2*,3.1,0.3,-29.3,-4.4%,i
CC(C)CNC(=S)NC1CC2CCCC(C1)N2C1CCCCC1 (centres undefined),?,-0.1,-1.8,-19.3,-2.1%,i
Nc1c(C(O)(C(F)(F)F)C(F)(F)F)cc(C(O)(C(F)(F)F)C(F)(F)F)c2ccccc12,-82.7*,2.0,-13.1,-0.4,12.0%,i
CCCCCCSc1ccc([C@H]2N[C@@](Cc3ccccc3)(C(=O)OC)[C@H]3C(=O)N(CC)C(=O)[C@@H]23)cc1,3.0,-2.8,-0.8,1.0,-1.6%,i
COc1ccc(C(=O)N2CCN(CCNC(=O)C(=O)Nc3ccc(F)cc3)CC2)cc1,-9.4,-3.5,7.4,-8.2,2.4%,i
Cc1cc2c(c(SCC(=O)Nc3ccccc3)n1)C(=O)OC2,/,-37.2*,/,/,/,/
Ic1ccc(-c2nc(-c3ccccn3)no2)cc1,/,6.9,/,/,/,/
Cc1ccc(Sc2c([N+](=O)[O-])ncn2C)cc1,-3.2,-12.1,1.3,-4.4,26.2%,-109.6%*
CC(C)c1[nH]nc2c1C1(CCN(Cc3ccccc3)CC1)C(C#N)=C(N)O2,-92.0*,10.8,-3.6,1.1,-47.4%,i
COCCN=c1scc(-c2cccs2)n1/N=C/c1ccc(O)c(O)c1O,-8.0,15.4,-13.1,89.6*,-44.4%,i
COc1ccc(C(=O)N2CCc3cc4c(cc3C2C)OCCCO4)cc1 (centres undefined),-20.4,5.9,-2.0,44.1*,7.1%,i
O=C(NCCN1CCCCC1)Nc1cccc(Cl)c1Cl,?,-1.7,7.2,-25.3,-7.7%,i
Cc1ccc(S(=O)(=O)Cn2cnnn2)cc1,-78.4*,-7.5,-8.1,-1.1,-11.8%,i
CCN(CC1CCCN(CCc2cccc(F)c2)C1)C(=O)c1ccc(CSC)o1 (centres undefined),-26.9,-9.3,-8.2,-17.4,?,i
Cc1c(C(=O)OCC2CCCO2)[nH]c2c1C(=O)CC(c1ccco1)C2 (centres undefined),12.4,0.6,-53.5*,-3.3,-1.1%[11.4 µM],i
CCCN1C2CCCC1CC(NC(=O)c1ccccc1OCC)C2 (centres undefined),?,0.1,4.6,-6.0,18.1%,i
